# In PubChem BioAssay (NCATS):
# Results filed as inconclusive are left out. Entries that show only a call come without a potency. A number with no mark means an inactive call. Calls of active or inactive are those of the source. Calls come from the whole dose curve; as a rule, active = well fitted curve in the direction sought with a large enough effect; inconclusive = small, poorly fitted or top-dose-only effect, or another doubt; inactive = no such curve, though single readings can be large; an effect the other way counts as inactive or inconclusive.
# Key:
# [1] = target: ATP-dependent 6-phosphofructokinase (Trypanosoma brucei brucei) (UniProt O15648); experiment: qHTS Assay to Find Inhibitors of T. brucei phosphofructokinase: hit validation (AID 492961);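 note: luminescence reports ADP formed as PFK phosphorylates fructose-6-phosphate with ATP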
# Chain of ATP-dependent 6-phosphofructokinase (Trypanosoma brucei brucei) (O15648 whole entry, looked up): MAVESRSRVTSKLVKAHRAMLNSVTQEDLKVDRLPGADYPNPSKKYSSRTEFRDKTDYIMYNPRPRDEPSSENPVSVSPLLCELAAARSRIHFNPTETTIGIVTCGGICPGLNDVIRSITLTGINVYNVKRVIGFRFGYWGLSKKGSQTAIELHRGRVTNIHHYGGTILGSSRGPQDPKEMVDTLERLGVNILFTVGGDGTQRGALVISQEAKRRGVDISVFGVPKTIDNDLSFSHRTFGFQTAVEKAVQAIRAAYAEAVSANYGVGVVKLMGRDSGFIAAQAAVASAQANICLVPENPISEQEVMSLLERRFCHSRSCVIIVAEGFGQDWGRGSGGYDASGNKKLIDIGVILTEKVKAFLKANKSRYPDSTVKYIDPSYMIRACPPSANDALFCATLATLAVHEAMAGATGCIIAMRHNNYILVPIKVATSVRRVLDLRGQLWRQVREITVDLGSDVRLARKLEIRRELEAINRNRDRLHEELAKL
# Summary of the method: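 Reaction: 0.1 M triethanolamine pH 8.0, 5 mM MgCl2, F6P 0.5 mM, ATP 0.1 mM, PFK 1.25 nM, 45 min RT. Read-out: ADP-Glo luminescence. Analysis: concentration-response fits, classed by r2 and efficacy.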
# [2] = target: Ubiquitin carboxyl-terminal hydrolase 1 (Homo sapiens) (UniProt O94782); experiment: Inhibitors of USP1/UAF1: Pilot qHTS (AID 504865); note: nearly all actives have a fitted effect of over 35% in size; note: potency is the fitted concentration of half-maximal effect
# Chain of Ubiquitin carboxyl-terminal hydrolase 1 (Homo sapiens) (O94782 whole entry, looked up): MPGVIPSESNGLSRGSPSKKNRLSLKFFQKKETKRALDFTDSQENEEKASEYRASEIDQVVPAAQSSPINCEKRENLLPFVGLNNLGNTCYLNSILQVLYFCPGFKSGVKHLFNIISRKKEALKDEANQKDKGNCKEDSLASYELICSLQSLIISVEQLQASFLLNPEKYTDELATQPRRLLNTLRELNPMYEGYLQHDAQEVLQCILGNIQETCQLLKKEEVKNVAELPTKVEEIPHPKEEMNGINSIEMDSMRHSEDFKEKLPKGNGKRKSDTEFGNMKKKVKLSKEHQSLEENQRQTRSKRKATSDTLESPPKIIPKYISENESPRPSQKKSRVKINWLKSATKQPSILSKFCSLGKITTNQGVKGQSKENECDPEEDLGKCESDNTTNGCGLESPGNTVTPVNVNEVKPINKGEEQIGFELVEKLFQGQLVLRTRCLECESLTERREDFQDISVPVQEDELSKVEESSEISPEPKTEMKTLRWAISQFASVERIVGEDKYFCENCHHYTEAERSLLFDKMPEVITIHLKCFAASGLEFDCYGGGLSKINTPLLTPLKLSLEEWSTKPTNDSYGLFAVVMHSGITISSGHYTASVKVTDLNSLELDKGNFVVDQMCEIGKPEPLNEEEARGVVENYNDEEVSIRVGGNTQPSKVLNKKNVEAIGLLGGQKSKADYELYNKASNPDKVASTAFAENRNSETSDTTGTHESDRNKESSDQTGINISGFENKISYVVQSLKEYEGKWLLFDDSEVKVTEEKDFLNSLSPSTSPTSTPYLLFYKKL
# Summary of the method: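 USP1/UAF1 complex (1nM) preincubated with compound 15 min at room temperature, then Ub-Rho substrate (150nM final) added. Fluorescence read kinetically at 480/540 nm, 6 reads every 60 seconds. Buffer: 50mM HEPES pH 7.8, 0.5mM EDTA, 0.1 mg/ml BSA, 1mM TCEP, 0.01% Tween-20.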
# [3] = target: Luciferin 4-monooxygenase (Photinus pyralis) (UniProt P08659); experiment: Biochemical firefly luciferase enzyme assay for NPC (AID 624030);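 note: purified P. pyralis luciferase at 10 nM with luciferin and ATP substrate; nearly all actives have a fitted effect of over 70% in size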
# Chain of Luciferin 4-monooxygenase (Photinus pyralis) (P08659 whole entry, looked up): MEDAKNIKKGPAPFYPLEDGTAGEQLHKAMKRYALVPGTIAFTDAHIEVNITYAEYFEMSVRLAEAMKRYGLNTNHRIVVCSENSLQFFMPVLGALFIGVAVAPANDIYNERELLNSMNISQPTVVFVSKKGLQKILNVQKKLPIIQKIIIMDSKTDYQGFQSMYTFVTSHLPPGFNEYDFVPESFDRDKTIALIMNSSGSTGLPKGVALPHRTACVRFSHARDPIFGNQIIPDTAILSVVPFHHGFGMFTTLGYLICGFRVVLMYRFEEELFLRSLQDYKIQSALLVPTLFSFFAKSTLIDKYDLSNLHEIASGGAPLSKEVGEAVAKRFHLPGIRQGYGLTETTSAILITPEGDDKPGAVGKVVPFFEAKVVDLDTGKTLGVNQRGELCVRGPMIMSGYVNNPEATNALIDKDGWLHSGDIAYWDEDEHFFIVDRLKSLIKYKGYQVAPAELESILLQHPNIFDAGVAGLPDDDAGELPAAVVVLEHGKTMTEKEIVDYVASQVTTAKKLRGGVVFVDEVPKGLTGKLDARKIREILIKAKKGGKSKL
# Summary of the method: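 Counter-screen for direct inhibition of the luciferase enzyme by approved-drug library compounds, run at 10 nM enzyme in 50 mM Tris acetate (final). Luminescence was read within 5 min of enzyme-buffer addition and normalized to PTC124 versus DMSO (0%).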
# [4] = test system: ATS189; experiment: qHTS profiling for inhibitors of Plasmodium falciparum proliferation (AID 504749); note: nearly all actives have a fitted effect of over 60% in size; note: potency is the fitted concentration of half-maximal effect; conditions: P. falciparum in erythrocytes, SYBR Green DNA, 72 h; series mostly up to 28.7 µM
# Summary of the method: (§1)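 P. falciparum-infected erythrocytes (0.3% parasitemia, 2.5% hematocrit final) were exposed to compounds for 72 h at 37 C in 5% CO2, then lysed with SYBR Green buffer overnight at room temperature; parasite DNA fluorescence was normalized to artemisinin and DMSO controls.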
# [5] = test system: C2A; experiment: as above; conditions: P. falciparum in erythrocytes, SYBR Green DNA, 72 h; series mostly up to 28.7 µM
# Summary of the method: as §1
# [6] = test system: CP191; experiment: as above; conditions: P. falciparum in erythrocytes, SYBR Green DNA, 72 h; series mostly up to 28.7 µM
# Summary of the method: as §1
# [7] = test system: CP215; experiment: as above; conditions: P. falciparum in erythrocytes, SYBR Green DNA, 72 h; series mostly up to 28.7 µM
# Summary of the method: as §1
# [8] = test system: CP237; experiment: as above; conditions: P. falciparum in erythrocytes, SYBR Green DNA, 72 h; series mostly up to 28.7 µM
# Summary of the method: as §1
# [9] = test system: CP238; experiment: as above; conditions: P. falciparum in erythrocytes, SYBR Green DNA, 72 h; series mostly up to 28.7 µM
# Summary of the method: as §1
# [10] = test system: CP268; experiment: as above; conditions: P. falciparum in erythrocytes, SYBR Green DNA, 72 h; series mostly up to 28.7 µM
# Summary of the method: as §1
# [11] = test system: CP325; experiment: as above; conditions: P. falciparum in erythrocytes, SYBR Green DNA, 72 h; series mostly up to 28.7 µM
# Summary of the method: as §1
# [12] = test system: JCK; experiment: as above; conditions: P. falciparum in erythrocytes, SYBR Green DNA, 72 h; series mostly up to 28.7 µM
# Summary of the method: as §1
# [13] = as above; conditions: P. falciparum in erythrocytes, SYBR Green DNA, 72 h; for activity, negative = inhibition: at 28.7 µM (top of the series)
# Summary of the method: as §1
# [14] = test system: CP192; experiment: as above; conditions: P. falciparum in erythrocytes, SYBR Green DNA, 72 h; series mostly up to 28.7 µM
# Summary of the method: as §1
# [15] = test system: CP201; experiment: as above; conditions: P. falciparum in erythrocytes, SYBR Green DNA, 72 h; series mostly up to 28.7 µM
# Summary of the method: as §1
# [16] = test system: CP269; experiment: as above; conditions: P. falciparum in erythrocytes, SYBR Green DNA, 72 h; series mostly up to 28.7 µM
# Summary of the method: as §1
# [17] = test system: CP286; experiment: as above; conditions: P. falciparum in erythrocytes, SYBR Green DNA, 72 h; series mostly up to 28.7 µM
# Summary of the method: as §1
# [18] = test system: CP329; experiment: as above; conditions: P. falciparum in erythrocytes, SYBR Green DNA, 72 h; series mostly up to 28.7 µM
# Summary of the method: as §1
# [19] = test system: FAB9; experiment: as above; conditions: P. falciparum in erythrocytes, SYBR Green DNA, 72 h; series mostly up to 28.7 µM
# Summary of the method: as §1
# [20] = test system: PC49; experiment: as above; conditions: P. falciparum in erythrocytes, SYBR Green DNA, 72 h; series mostly up to 28.7 µM
# Summary of the method: as §1
structure (smiles),measurement,setting,value
C#CC1(O)C=CC2C3CCC4=CC(=O)CCC4C3CCC21CC (stereo not given),outcome,[1],inactive
same,Potency,[2],inactive
same,Potency,[3],inactive
same,Potency,[4],inactive
same,Potency,[5],inactive
same,Potency,[6],5.01 µM (active)
same,Potency,[7],9.53 µM (active)
same,Potency,[8],3.55 µM (active)
same,Potency,[9],inactive
same,Potency,[10],7.57 µM (active)
same,Potency,[11],12 µM (active)
same,Potency,[12],inactive
NC(Cc1ccc(Oc2cc(I)c(O)c(I)c2)c(I)c1)C(=O)O (stereo not given),Potency,[2],79.4 µM (active)
same,"activity, negative = inhibition",[13]; parasite line A,8.09%
same,"activity, negative = inhibition",[13]; parasite line B,-0.518%
same,Potency,[4],inactive
same,Potency,[5],inactive
same,Potency,[6],inactive
same,Potency,[14],inactive
same,Potency,[15],inactive
same,Potency,[7],inactive
same,Potency,[8],inactive
same,Potency,[9],inactive
same,Potency,[10],inactive
same,Potency,[16],inactive
same,Potency,[17],inactive
same,Potency,[11],inactive
same,Potency,[18],inactive
same,Potency,[19],inactive
same,Potency,[12],inactive
same,Potency,[20],inactive
O=C1CC2OCC=C3CN4CCC56c7ccccc7N1C5[C@H]2[C@H]3C[C@H]46 (stereo not given in full) (tested in a mixture with another compound),outcome,[1],inactive
same,Potency,[2],inactive
same,Potency,[4],inactive
same,Potency,[5],inactive
same,Potency,[6],inactive
same,Potency,[14],inactive
same,Potency,[15],inactive
same,Potency,[8],inactive
same,Potency,[9],inactive
same,Potency,[10],inactive
same,Potency,[16],inactive
same,Potency,[11],inactive
same,Potency,[18],inactive
same,Potency,[12],inactive
CC(C)CCC(=O)OC1CCC2C3CCC4=CC(=O)CC[C@]4(C)C3CC[C@]12C (stereo not given in full),Potency,[3],inactive
same,Potency,[13]; parasite line A,10 µM (active)
same,Potency,[4],8.91 µM (active)
same,Potency,[6],6.31 µM (active)
same,Potency,[14],inactive
same,Potency,[15],inactive
same,Potency,[7],inactive
same,Potency,[8],11.2 µM (active)
same,Potency,[10],inactive
same,Potency,[16],inactive
same,Potency,[17],4.47 µM (active)
same,Potency,[11],inactive
same,Potency,[18],inactive
same,Potency,[19],inactive
same,Potency,[12],inactive
same,Potency,[20],inactive
CCCC(C)C1(CC)C(=O)NC(=S)NC1=O (stereo not given),outcome,[1],inactive
same,Potency,[3],inactive
same,"activity, negative = inhibition",[13]; parasite line A,0.271%
same,"activity, negative = inhibition",[13]; parasite line B,18%
same,Potency,[4],inactive
same,Potency,[5],inactive
same,Potency,[6],inactive
same,Potency,[15],inactive
same,Potency,[7],inactive
same,Potency,[8],inactive
same,Potency,[9],inactive
same,Potency,[10],inactive
same,Potency,[16],inactive
same,Potency,[17],inactive
same,Potency,[11],inactive
same,Potency,[18],inactive
same,Potency,[19],inactive
same,Potency,[12],inactive
same,Potency,[20],inactive
